According to PubChem BioAssay:
“And” between values parts separate entries of the source, which are not always exact repeats. Equal entries are not always repeated. Inconclusive results are not listed. The source made the active and inactive calls.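 Rule for the calls, unless noted: active = normalized viability below 100% at a tested concentration; inactive = the rest.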

What was measured:
[1] = stimulators of nuclear beta-catenin in C2C12, primary screen, imaging, WNT3A-conditioned medium, mouse C2C12, NPC library (AID 1117326; in the data active = nuclear beta-catenin stimulation mostly above about 4.2%, no sharp cut-off; inactive = mostly below about 10%); conditions: stronger effect = higher value
[2] = stimulators of insulin release from INS-1E, primary screen, cell-based, 5 mM glucose, NPC library (AID 1117329;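 active = compound raises insulin release from rat beta cells at 5 mM glucose, no numeric limit stated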); conditions: rat INS-1E insulin secretion, at 10 µM, stronger effect = higher value
[3] = growth inhibition of GSK3B-pretreated HCT116 cells – cell-based, CellTiter-Glo, 0.2 to 20 µM (AID 1117336;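 active = compounds lowering colon cancer cell viability after pretreatment blocking the GSK3B kinase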); conditions: HCT116 viability after GSK3B inhibitor, at 20 µM, stronger effect = higher value
[4] = inhibition of endothelial tube formation, primary screen, imaging, VEGF stimulated, CD31 staining, tube area, NPC library (AID 1117340;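 active = compound that reduces growth-factor-driven endothelial tube area in a mixed cell culture, no cutoff stated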); conditions: VEGF-stimulated ADSC/ECFC co-culture, at 10 µM, stronger effect = higher value
[5] = glucagon-like peptide 1 release enhancers, primary assay, NCI-H716 cell line, NPC library (AID 1117341;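 active = compound raises GLP1 secretion from the human gut endocrine cells, with no numeric limit stated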); conditions: NCI-H716 cells, at 10 µM, stronger effect = higher value
[6] = HCT116 colon cancer cell growth inhibition, primary screen, CellTiter-Glo luminescence, NPC library (AID 1117342;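 active = compounds that lower survival of HCT116 colon cancer cells in the luminescence readout, no numeric limit stated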); conditions: at 20 µM (top of the series)
[7] = CellTiter-Glo luminescent readout of SW480 viability loss, NPC library primary (AID 1117343;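 active = compounds that lower viability of the colon cancer cells in the luminescence readout, with no numeric limit stated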); conditions: CellTiter-Glo luminescence; at 20 µM (top of the series) unless noted
[8] = decreased DLD-1 cellular survival, CellTiter-Glo luminescent readout, NPC compound collection, primary HTS (AID 1117346;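 active = compounds that lower survival of DLD-1 colon cancer cells in the luminescence readout, no cutoff given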); conditions: DLD-1 viability, CellTiter-Glo luminescence; at 20 µM (top of the series)
[9] = growth inhibition of DIPG glioma cells, dose response, cell-based, JHH-DIPG-1, MIPE4.0, CellTiter-Glo, qHTS (AID 1347062; cut-off not given, nearly all actives have AC50 up to about 27 µM); conditions: JHH-DIPG-1 viability, CellTiter-Glo ATP luminescence
[10] = viability loss in pontine glioma line – cell-based, SU-DIPG-XXV, MIPE5.0, CellTiter-Glo, qHTS, dose response (AID 1347065; cut-off not given, nearly all actives have AC50 up to about 26 µM;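 note: cells exposed to compound for 48 hours before ATP readout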); conditions: CellTiter-Glo ATP luminescence
[11] = SU-DIPG-VI glioma cell viability, MIPE4.0 library, CellTiter-Glo luminescence, qHTS (AID 1347066; cut-off not given, nearly all actives have AC50 up to about 30 µM;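 note: cells exposed to compound for 48 hours before readout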); conditions: CellTiter-Glo ATP luminescence
[12] = sensitizers of A549 cells to miR-34 induction, primary screen, imaging, A549 dox-inducible miR-34, nuclei and caspase counts (AID 1347080;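 active = compounds whose cell count with miR-34 switched on is under 0.7 times the count with it off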); conditions: A549 miR-34 inducible, Hoechst nuclei count, 48 h
[13] = survival rescue of mitochondrial mutant cells in low glucose, primary screen, MELAS cybrids, Rieske KO mouse fibroblasts, CellTiter-Glo (AID 1508586;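 active = mean z-score across replicates of 1.96 or higher in either the MELAS or the Rieske mutant cell line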;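 note: z relative to plate mean and SD of compound and empty wells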)
[14] = JHH-DIPG-1 glioma cell viability, MIPE5.0 library, CellTiter-Glo luminescence, qHTS (AID 1347067; cut-off not given, nearly all actives have AC50 up to about 26 µM;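 note: cells exposed to compound for 48 hours before readout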); conditions: JHH-DIPG-1 glioma viability, CellTiter-Glo ATP luminescence
[15] = ovarian cancer cell viability with rucaparib, profiling panel, oncology-focused library, rucaparib conditional (AID 1508598); conditions: patient-derived ovarian cancer cells, CellTiter-Glo viability, 144 h, stronger effect = lower value
[16] = growth inhibition of DIPG glioma cells, dose response, cell-based, SU-DIPG-IV, MIPE4.0, CellTiter-Glo, qHTS (AID 1347063; cut-off not given, nearly all actives have AC50 up to about 30 µM;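 note: compound exposure lasted 48 hours before the viability readout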); conditions: SU-DIPG-IV viability, CellTiter-Glo ATP luminescence
[17] = SU-DIPG-XXV glioma cell viability, MIPE5.0 library, qHTS (AID 1347068; cut-off not given, nearly all actives have IC50 up to about 30 µM)
[18] = stronger effect = lower value, cell number ratio, induced over uninduced
[19] = measured here: relative caspase fold change +Dox/-Dox
[20] = measured here: total cells with miR-34 induction, stronger effect = lower value
[21] = measured here: total cells without miR-34 induction
[22] = MELAS cybrid survival, CellTiter-Glo 48 h, stronger effect = higher value
[23] = Rieske KO mouse fibroblast survival, CellTiter-Glo 72 h

In the case of `O=C(O)c1ccc(-n2nc(-c3ccccc3O)nc2-c2ccccc2O)cc1`, the nuclear beta-catenin stimulation ([1]; at 10 µM) was 28.8% (inactive), the nuclear beta-catenin stimulation ([1]; stimulation, at 2 µM) was -2.6% and the insulin secretion stimulation [2] was 0.8% (inactive). For the same compound, the viability decrease [3] was 112% (active), the tube area decrease [4] was 102% (active) and the GLP1 secretion stimulation [5] was 7.6% (inactive). For the same compound, the inhibition of viability [6] was 112% (active), the viability decrease (inhibition) [7] was 130% (active) and the viability decrease (inhibition) [8] was 93.6% (active). The outcome [9] was “inactive”, the AC50 [10] was 20.9 µM (active) and the AC50 [11] was 23.5 µM (active). For the same compound, the fold change [12, 18] was 0.936 (inactive), the fold change [12, 19] was 1.1 and the cell count [12, 20] was 4300. The cell count [12, 21] was 4600, the z-score [13, 22] was -0.00061 (inactive) and the z-score [13, 23] was -0.754.
With `Cc1ccc(Nc2nccc(N(C)c3ccc4c(C)n(C)nc4c3)n2)cc1S(N)(=O)=O` the nuclear beta-catenin stimulation ([1]; at 10 µM) was 5.9% (inactive), the nuclear beta-catenin stimulation ([1]; stimulation, at 2 µM) was 1% and the insulin secretion stimulation [2] was 4.9% (inactive). The viability decrease [3] was 20.9% (inactive), the tube area decrease [4] was 97.1% (active) and the GLP1 secretion stimulation [5] was -3.5% (inactive). For the same compound, the inhibition of viability [6] was 48.8% (inactive), the viability decrease (inhibition) [7] was 69.3% (active) and the viability decrease (inhibition) [8] was 14.5% (inactive). For the same compound, the outcome [9] was “inactive”, the AC50 [10] was 5.9 µM (active) and the outcome [11] was “inactive”. The AC50 [14] was 18.6 µM (active), the fold change [12, 18] was 0.9 (inactive) and 0.786 (inactive) and the fold change [12, 19] was 1.31 and 0.946. For the same compound, the cell count [12, 20] was 4740 and 6080, the cell count [12, 21] was 5260 and 7730 and the z-score [13, 22] was -0.327 (inactive) and -0.404 (inactive). The z-score [13, 23] was -0.2 and 1.1, the viability ([15]; at 0.000305 µM, OCI-C5x cells, with rucaparib 10 µM, 100% = cells with rucaparib alone) was 96.4% (active) and the viability ([15]; at 0.000305 µM, OCI-C5x cells, without rucaparib) was 95.3% (active). The viability ([15]; at 0.000305 µM, OCI-P5x cells, with rucaparib 20 µM, 100% = cells with rucaparib alone) was 99% (active), the viability ([15]; at 0.000305 µM, OCI-P5x cells, without rucaparib) was 100% (inactive) and the viability ([15]; at 0.00122 µM, OCI-C5x cells, with rucaparib 10 µM, 100% = cells with rucaparib alone) was 104% (inactive). The viability ([15]; at 0.00122 µM, OCI-C5x cells, without rucaparib) was 106% (inactive), the viability ([15]; at 0.00122 µM, OCI-P5x cells, with rucaparib 20 µM, 100% = cells with rucaparib alone) was 105% (inactive) and the viability ([15]; at 0.00122 µM, OCI-P5x cells, without rucaparib) was 99.5% (active). The viability ([15]; at 0.00488 µM, OCI-C5x cells, with rucaparib 10 µM, 100% = cells with rucaparib alone) was 104% (inactive), the viability ([15]; at 0.00488 µM, OCI-C5x cells, without rucaparib) was 98.4% (active) and the viability ([15]; at 0.00488 µM, OCI-P5x cells, with rucaparib 20 µM, 100% = cells with rucaparib alone) was 100% (inactive). The viability ([15]; at 0.00488 µM, OCI-P5x cells, without rucaparib) was 99.3% (active), the viability ([15]; at 0.0195 µM, OCI-C5x cells, with rucaparib 10 µM, 100% = cells with rucaparib alone) was 98.1% (active) and the viability ([15]; at 0.0195 µM, OCI-C5x cells, without rucaparib) was 100% (inactive). The viability ([15]; at 0.0195 µM, OCI-P5x cells, with rucaparib 20 µM, 100% = cells with rucaparib alone) was 97.8% (active), the viability ([15]; at 0.0195 µM, OCI-P5x cells, without rucaparib) was 98.3% (active) and the viability ([15]; at 0.0781 µM, OCI-C5x cells, with rucaparib 10 µM, 100% = cells with rucaparib alone) was 103% (inactive). For the same compound, the viability ([15]; at 0.0781 µM, OCI-C5x cells, without rucaparib) was 102% (inactive), the viability ([15]; at 0.0781 µM, OCI-P5x cells, with rucaparib 20 µM, 100% = cells with rucaparib alone) was 97.9% (active) and the viability ([15]; at 0.0781 µM, OCI-P5x cells, without rucaparib) was 95.6% (active). The viability ([15]; at 0.313 µM, OCI-C5x cells, with rucaparib 10 µM, 100% = cells with rucaparib alone) was 109% (inactive), the viability ([15]; at 0.313 µM, OCI-C5x cells, without rucaparib) was 95.9% (active) and the viability ([15]; at 0.313 µM, OCI-P5x cells, with rucaparib 20 µM, 100% = cells with rucaparib alone) was 100% (inactive). The viability ([15]; at 0.313 µM, OCI-P5x cells, without rucaparib) was 90.2% (active), the viability ([15]; at 1.25 µM, OCI-C5x cells, with rucaparib 10 µM, 100% = cells with rucaparib alone) was 108% (inactive) and the viability ([15]; at 1.25 µM, OCI-C5x cells, without rucaparib) was 96.9% (active). The viability ([15]; at 1.25 µM, OCI-P5x cells, with rucaparib 20 µM, 100% = cells with rucaparib alone) was 87.9% (active), the viability ([15]; at 1.25 µM, OCI-P5x cells, without rucaparib) was 91.3% (active) and the viability ([15]; at 5 µM, OCI-C5x cells, with rucaparib 10 µM, 100% = cells with rucaparib alone) was 112% (inactive). The viability ([15]; at 5 µM, OCI-C5x cells, without rucaparib) was 115% (inactive), the viability ([15]; at 5 µM, OCI-P5x cells, with rucaparib 20 µM, 100% = cells with rucaparib alone) was 86% (active) and the viability ([15]; at 5 µM, OCI-P5x cells, without rucaparib) was 86% (active).
In the case of `COC(c1ccccc1)(c1ccccc1)[C@H](Oc1nc(C)cc(C)n1)C(=O)O`, the nuclear beta-catenin stimulation ([1]; at 10 µM) was -1.5% (inactive), the nuclear beta-catenin stimulation ([1]; stimulation, at 2 µM) was 0% and the insulin secretion stimulation [2] was 4.3% (inactive). The viability decrease [3] was -12.3% (inactive), the tube area decrease [4] was 10.8% (inactive) and the GLP1 secretion stimulation [5] was -5.9% (inactive). For the same compound, the inhibition of viability [6] was 6.7% (inactive), the viability decrease (inhibition) [7] was 9.7% (inactive) and the viability decrease (inhibition) [8] was -0.4% (inactive). The outcome [9] was “inactive”, the outcome [16] was “inactive” and the outcome [10] was “inactive”. For the same compound, the outcome [11] was “inactive”, the outcome [14] was “inactive” and the outcome [17] was “inactive”.
For `Clc1ccc(C(Cn2ccnc2)OCc2ccc(Sc3ccccc3)cc2)c(Cl)c1` (centres undefined), the nuclear beta-catenin stimulation ([1]; at 10 µM) was 8.8% (inactive), the nuclear beta-catenin stimulation ([1]; stimulation, at 2 µM) was 0% and the insulin secretion stimulation [2] was 6.2% (inactive). The viability decrease [3] was 110% (active), the tube area decrease [4] was 110% (active) and the GLP1 secretion stimulation [5] was 16% (inactive). For the same compound, the inhibition of viability [6] was 112% (active), the viability decrease (inhibition) [7] was 132% (active) and the viability decrease (inhibition) [8] was 101% (active). The AC50 [16] was 16.6 µM (active).
